This note sets out measurements from PubChem BioAssay (NCI).

The panel holds about 83,000 compounds, 20% with a hit somewhere; the sample as a whole holds those more often.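 The test compound was applied at a single concentration to cells in 96-well plates for 48 hours, and percent growth was recorded.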 A number with no mark means an inactive call. Activity calls are given as the source filed them. The calls were made as follows: active = growth percent below 10; inactive = the rest.

Assay in all cases: NCI-60 one-dose screen, 48 h (100 = growth as untreated, 0 = no growth, -100 = all killed)
Holding throughout (details): 10 µM unless noted

Experiment [1] concerns HCT-15 colon.
The subject of experiment [2] is HT29 colon.
For experiment [3], the system named is SNB-75 CNS.
Experiment [4] concerns SNB-19 CNS.
Experiment [5] has as its system U251 CNS.
Experiment [6] deals with PC-3 prostate.
For experiment [7], the system named is SK-MEL-5 melanoma.
For experiment [8], the system named is UACC-62 melanoma.
Experiment [9] has as its system LOX IMVI melanoma.
Experiment [10] concerns SK-MEL-28 melanoma.

On to `O=C(NC(Cc1nnc2n(Cc3ccccc3)c(=O)c3c4c(sc3n12)CCCC4)c1ccc(Cl)cc1)c1ccccc1` (stereo unspecified), for which the growth in experiment [1] is 68.3%; in [2] it was 89.1%; in [3], 73.7%; in experiment [4], 88.5%; in experiment [5] it was 91.8%; in experiment [6], 97.8%. The results for the growth in experiment [7], in experiment [8] and in experiment [9] were 81.9%, 63.1% and 79.4%, respectively.
As to `CC1OC(O[C@H]2/C=C/C=C/C=C/C=C/C=C/C=C/C=C/[C@H](C)[C@@H](O)[C@@H](C)[C@H](C)OC(=O)CC(O)CC(O)CCC(O)C(O)CC(O)C[C@]3(O)C[C@H](O)C(C(=O)O)C(C2)O3)C(O)[C@H](N)C1O` (stereo partly specified), the growth in experiment [1] is 76.7%; in experiment [2], 36.8%; in [3], 57.8%; in experiment [4] it was 40.2%; in [5] it was -57.1% (active); in experiment [6], -54.6% (active). The growth in [7] was 35.9%; in experiment [8], -13% (active).
Take `COc1cc(OC)cc(C2CC(=O)Nc3c2c(C)nn3-c2nc3ccccc3[nH]2)c1` (stereo unspecified): the growth in experiment [1] is 37.2%; in experiment [2], 23.5%; in experiment [3], -3.14% (active); in experiment [4], 21.9%; in experiment [5] it was 16.8%; in [6], 26.4%. Moreover, the growth is -62% (active) in experiment [7], -19.2% (active) in experiment [8] and 1.34% (active) in [9].
Turning to `CS(=O)c1cccc(-c2ccc3nc(N)n(-c4ccc(C(F)(F)F)cc4)c(=O)c3c2)c1` (stereo unspecified), the growth in [1] is 105%; in experiment [2], 99.8%; in [3], 114%; in experiment [4] it was 91.7%; in experiment [5], 88.9%; in [6] it was 83.5%. Further, the growth in [7] is 87.8%; in experiment [8], 95%; in experiment [9], 88.1%.
`Cc1cc(Cl)ccc1Nc1nc(C(F)(F)F)ccc1C(=O)N/N=C/c1ccc(N(C)C)cc1`: the growth in [1] is 15.9%; in experiment [2], 32.5%; in experiment [3] it was 65.1%; in experiment [4] it was 42%; in experiment [5] it was 16.2%; in [6], 30.3%. Besides, the growth in experiment [7] is 12.9%; in experiment [8], 9.47% (active); in [9], 27%; in experiment [10] it was 45.2%.
On to `O=C(CC(SCc1ccccc1)c1ccccc1)c1ccccc1` (stereo unspecified), for which the growth in experiment [1] is 74.4%; in [2], 86.8%; in experiment [3], 87.9%; in experiment [4] it was 88.6%; in experiment [5], 86.5%; in experiment [6] it was 88.8%. Besides, the growth was 97.3% in [7], 85.3% in [8] and 85.6% in [9].
As for `NC1=NCc2nc3ccccc3c(=O)n2C1`, the growth was 99.2% in [1]; 103% in [2]; 98.6% in [3]; 106% in experiment [4]; 103% in experiment [5]; 112% in experiment [6]. For the same compound, the values for the growth in [7], in experiment [8] and in experiment [9] were 107%, 92.3% and 99.3%, respectively.
As for `O=[N+]([O-])c1ccc(N2c3ccncc3Sc3ccncc32)cc1`, the growth in experiment [1] is 96.5%; in experiment [2], 121%; in [3] it was 98.9%; in experiment [4], 107%; in experiment [5], 93.4%; in experiment [6], 88.1%. Also, the growth in experiment [7] was 112%; in experiment [8], 93.2%; in experiment [9] it was 81.7%.
With `O=c1c2c3c(sc2n2c(-c4cn(-c5ccccc5)nc4-c4ccc(Cl)cc4)nnc2n1Cc1ccccc1)CCCC3`, the growth in [1] was 104%; in [2], 113%; in [3], 66.8%; in experiment [4], 97.9%; in [5], 98.2%; in experiment [6] it was 95.3%. Besides, the growth in [7] is 95.8%; in experiment [8], 90.6%; in experiment [9], 72.3%.
`O=[N+]([O-])c1ccc(C2CC(c3ccccc3)=Nc3ccccc3S2)cc1` (stereo unspecified): the growth in [1] was 97.6%; in experiment [2], 97.4%; in [3], 57.2%; in experiment [4] it was 85.8%; in experiment [5] it was 62.5%; in [6], 88.1%. The growth in [7] is 87.5%; in [8] it was 84.7%; in experiment [9], 64.3%; in experiment [10], 116%.
As for `Cc1ccc(/C=C/c2c(C(=O)/C=C/c3ccc(Cl)cc3)c(C)nc3ccccc23)cc1`, the growth in experiment [1] is -39.9% (active); in [2], 8.51% (active); in experiment [3], 68.8%; in experiment [4], -21.4% (active); in experiment [5], -36.9% (active); in [6] it was 11.6%. Besides, the growth is -40.6% (active) in experiment [7], -32.8% (active) in [8], -91% (active) in experiment [9] and -55% (active) in experiment [10].
As for `O=C(O)c1ccc2c(c1Cl)C(=O)c1ccccc1C2=O`, the growth is 95.9% in experiment [1]; 87.5% in experiment [2]; 73.1% in experiment [3]; 98.8% in experiment [4]; 99.1% in [5]; 116% in [6]. In addition, the growth in experiment [7] is 102%; in [8], 97.7%; in experiment [9], 97.2%; in experiment [10], 107%.
Consider `Cc1nn(-c2ccccc2)c(Oc2ccc(Cl)cc2)c1/C=N\N=c1/sc2ccccc2n1C`, for which the growth was 77.4% in [1]; 84.8% in experiment [2]; 74.4% in [3]; 99.1% in experiment [4]; 86.9% in experiment [5]; 62.3% in experiment [6]. In addition, the growth in [7] is 93.3%; in [8], 70.8%; in experiment [9], 93.3%; in experiment [10] it was 110%.
Turning to `NC(N)=Nc1nc2ccccc2n2c1nc1ccccc12`, the growth in experiment [1] is 25.9%; in experiment [2], 18.2%; in experiment [3], 43.7%; in experiment [4], 38.8%; in experiment [5], 27.8%; in experiment [6] it was 48.5%. Besides, the growth in [7] was 58.6%; in experiment [8], 40.7%; in [9] it was 20.6%; in [10], 82.3%.
